The values that follow come from PubChem BioAssay.

Active and inactive are the calls of the source.

The nature of experiment [1]: small molecules captured by biotinylated probe aFSTL3 – biochemical, small-molecule microarray, fluorescence 635/667, stem cell growth factor project, primary screen (AID 1064).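 Also: measures binding of the biotinylated anti-FSTL3 antibody to printed compounds.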 The following applies: higher = more signal.
The nature of experiment [2]: binders from COS7 lysate, DM2A8 probe, primary screen, torsin A project, cell lysate, small-molecule microarray, fluorescence 635/667 (AID 1065). The following applies: higher = more signal, COS7 lysate expressing mutant human TOR1A.
The nature of experiment [3]: small molecules captured by biotinylated probe aFGF2 – biochemical, small-molecule microarray, fluorescence 635/667, stem cell growth factor project, primary screen (AID 1067).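 Also: measures binding of biotinylated aFGF2 protein to printed compounds on slides; z-score merges feature fluorescence and signal-to-noise across triplicate slides.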 The following applies: higher = more signal.
A short description of experiment [4]: small molecules captured by biotinylated probe aFGF10 – biochemical, small-molecule microarray, fluorescence 635/667, stem cell growth factor project, primary screen (AID 1071).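 Also: score merges 667 nm spot intensity and signal to noise from triplicate slides.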 The following applies: higher = more signal.
For experiment [5], the target named is Neurogenic locus notch homolog protein 2 (Homo sapiens) (UniProt Q04721). In words: small molecules binding Notch2 protein – biochemical, small-molecule microarray, 635 nm fluorescence, stem cell growth factors, primary screen (AID 1073). The conditions noted are these: higher = more signal.
For experiment [6], the target named is Pro-neuregulin-1, membrane-bound isoform (Homo sapiens) (UniProt Q02297). Put plainly: small molecules binding neuregulin-1 protein – biochemical, small-molecule microarray, fluorescence 635/667, psychiatric disease protein project, primary screen (AID 1075).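 Also: score combines 667 nm spot fluorescence with signal to noise.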 The conditions noted are these: NRG1 binding, 635 nm fluorescence, higher = more signal.
Experiment [7] has as its system Neuregulin-1 EGF-like domain. In words: small molecules binding NRG1 EGF domain – biochemical, small-molecule microarray, 635 nm fluorescence, primary screen (AID 1081).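 Also: binding of the protein to compounds printed on small-molecule microarray slides.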 The following applies: higher = more signal.
A short description of experiment [8]: FRG1 expression reporter modulators in myotubes – cell-based, C2C12 myotubes, firefly/Renilla luciferase, luminescence, FRG1 inhibition for FSHD, primary screen (AID 1084). The conditions noted are these: FRG1 promoter luciferase, higher = more signal, called active from +8 up or from −8 down.
A short description of experiment [9]: small molecules captured by biotinylated probe aFST – biochemical, small-molecule microarray, fluorescence 635/667, stem cell growth factor project, primary screen (AID 1086).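 Also: score merges 667 nm fluorescence with signal-to-noise of each printed compound spot.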 The conditions noted are these: higher = more signal.
Experiment [10] is described as follows: binders of probe aHhip on microarray, primary screen, stem cell growth factor project, biochemical, small-molecule microarray, fluorescence 635/667 (AID 1087).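 Also: score merges spot fluorescence at 667nm with spot signal to noise ratio.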 The following applies: higher = more signal.
Experiment [11] concerns PRMT1 (protein arginine N-methyltransferase 1). Put plainly: small molecules binding arginine methyltransferase PRMT1 – biochemical, small-molecule microarray, 635 nm fluorescence, primary screen (AID 1088).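 Also: binding of Prmt1 protein to compounds spotted on small-molecule microarray slides.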 The conditions noted are these: higher = more signal.
Experiment [12] in a line: growth effects on S. cerevisiae YJM789 – YJM789 clinical isolate, OD600, 24 h, basal, primary screen (AID 1089).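 Also: growth of clinical yeast isolate S. cerevisiae YJM 789 seeded 1000 cells per well; test concentration not given here.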 The following applies: higher = more signal, called active from +8 up or from −8 down.
Experiment [13] in a line: S. pombe growth modifiers, basal conditions – strain 972, OD600, 24 h, no modulator, primary screen (AID 1090).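 Also: basal condition with compound alone and no growth modifier present; test concentration not given here.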 The conditions noted are these: S. pombe 972 growth, higher = more signal, called active from +8 up or from −8 down.
Experiment [14] is described as follows: budding yeast growth modifiers under rapamycin – strain BY4716, OD600, 96 h, primary screen (AID 1091). Also: test concentration not given here. The conditions noted are these: S. cerevisiae BY4716 + rapamycin, higher = more signal, called active from +8 up or from −8 down.
The target in experiment [15] is Torsin-1A-interacting protein 2 (Homo sapiens) (UniProt Q8NFQ8). Put plainly: small molecules binding lysate-expressed LULL1 – cell lysate, human LULL1 lysate, 635/667 nm fluorescence, primary screen (AID 1092).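 Also: probe is lysate of COS7 cells overexpressing human LULL1; score merges per-feature 667 nm fluorescence with signal-to-noise.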 The conditions noted are these: small-molecule microarray, hLULL1 lysate binding, 635 nm fluorescence; higher = more signal.
A short description of experiment [16]: optical density change of DRC41 E. coli – strain DRC41, OD650, 24 h, E. coli filamentation project, primary screen (AID 1093).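 Also: MC1000 strain lacking acrAB efflux and sulA so SOS filamentation is blocked; test concentration not given here.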 The following applies: E. coli DRC41 growth, higher = more signal, called active from +8 up or from −8 down.
Experiment [17] is described as follows: probe aLefty2 binding to arrayed compounds – biochemical, biotinylated probe, 635/667 nm fluorescence, primary screen (AID 1094).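 Also: score merges spot fluorescence near 667 nm with spot signal-to-noise ratio.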 The conditions noted are these: small-molecule microarray, higher = more signal.
Experiment [18] relates to Noggin (protein binding on small-molecule microarray). Put plainly: small molecules binding Noggin protein – biochemical, 635/667 nm fluorescence, primary screen (AID 1095).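 Also: score merges 667 nm feature fluorescence with signal to noise over triplicate slides.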 The conditions noted are these: 635 nm fluorescence, higher = more signal.
Experiment [19] concerns the target Neurogenic locus notch homolog protein 3 (Homo sapiens) (UniProt Q9UM47). In words: small molecules binding NOTCH3 protein – biochemical, 635/667 nm fluorescence, primary screen (AID 1096). The conditions noted are these: small-molecule microarray, 635 nm fluorescence, higher = more signal.
Experiment [20] can be described thus: probe aEGFR binding to arrayed compounds – biochemical, biotinylated probe, 635/667 nm fluorescence, primary screen (AID 1097).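 Also: probe is a biotinylated anti-EGFR antibody binding compounds printed on slides; score combines fluorescence near 667 nm and signal to noise of each spot.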 The conditions noted are these: small-molecule microarray, higher = more signal.

Chain of Torsin-1A-interacting protein 2 (Homo sapiens) (Q8NFQ8 whole entry, looked up): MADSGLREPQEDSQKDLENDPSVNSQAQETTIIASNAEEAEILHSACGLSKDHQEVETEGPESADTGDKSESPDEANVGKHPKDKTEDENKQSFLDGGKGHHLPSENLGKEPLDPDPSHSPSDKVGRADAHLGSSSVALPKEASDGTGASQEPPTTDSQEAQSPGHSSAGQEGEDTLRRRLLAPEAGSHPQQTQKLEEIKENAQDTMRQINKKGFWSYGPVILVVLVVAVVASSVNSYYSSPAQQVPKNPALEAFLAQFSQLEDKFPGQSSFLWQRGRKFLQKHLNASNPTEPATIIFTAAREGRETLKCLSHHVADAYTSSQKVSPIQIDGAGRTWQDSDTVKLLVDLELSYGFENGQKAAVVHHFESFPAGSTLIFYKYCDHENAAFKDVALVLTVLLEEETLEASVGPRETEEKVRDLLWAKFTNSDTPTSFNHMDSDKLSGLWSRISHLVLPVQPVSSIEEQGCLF
Chain of Pro-neuregulin-1, membrane-bound isoform (Homo sapiens) (Q02297 whole entry, looked up, the tested form may be a part, canonical isoform): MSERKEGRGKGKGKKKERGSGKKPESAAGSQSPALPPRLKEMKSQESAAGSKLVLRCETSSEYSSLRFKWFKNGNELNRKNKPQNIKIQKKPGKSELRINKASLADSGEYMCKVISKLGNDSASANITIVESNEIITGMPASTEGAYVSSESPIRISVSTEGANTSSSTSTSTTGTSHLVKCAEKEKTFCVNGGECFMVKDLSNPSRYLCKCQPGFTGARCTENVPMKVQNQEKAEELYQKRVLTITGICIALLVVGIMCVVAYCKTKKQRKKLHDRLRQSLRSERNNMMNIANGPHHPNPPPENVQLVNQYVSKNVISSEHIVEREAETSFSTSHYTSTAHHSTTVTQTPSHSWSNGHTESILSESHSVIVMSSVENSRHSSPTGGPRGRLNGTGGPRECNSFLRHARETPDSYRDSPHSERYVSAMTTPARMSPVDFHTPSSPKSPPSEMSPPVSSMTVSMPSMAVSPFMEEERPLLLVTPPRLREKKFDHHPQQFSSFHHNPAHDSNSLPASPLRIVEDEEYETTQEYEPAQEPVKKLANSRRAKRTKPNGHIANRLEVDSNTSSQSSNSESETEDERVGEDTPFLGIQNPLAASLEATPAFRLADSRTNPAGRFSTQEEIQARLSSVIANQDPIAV
Chain of Neurogenic locus notch homolog protein 3 (Homo sapiens) (Q9UM47 whole entry, looked up): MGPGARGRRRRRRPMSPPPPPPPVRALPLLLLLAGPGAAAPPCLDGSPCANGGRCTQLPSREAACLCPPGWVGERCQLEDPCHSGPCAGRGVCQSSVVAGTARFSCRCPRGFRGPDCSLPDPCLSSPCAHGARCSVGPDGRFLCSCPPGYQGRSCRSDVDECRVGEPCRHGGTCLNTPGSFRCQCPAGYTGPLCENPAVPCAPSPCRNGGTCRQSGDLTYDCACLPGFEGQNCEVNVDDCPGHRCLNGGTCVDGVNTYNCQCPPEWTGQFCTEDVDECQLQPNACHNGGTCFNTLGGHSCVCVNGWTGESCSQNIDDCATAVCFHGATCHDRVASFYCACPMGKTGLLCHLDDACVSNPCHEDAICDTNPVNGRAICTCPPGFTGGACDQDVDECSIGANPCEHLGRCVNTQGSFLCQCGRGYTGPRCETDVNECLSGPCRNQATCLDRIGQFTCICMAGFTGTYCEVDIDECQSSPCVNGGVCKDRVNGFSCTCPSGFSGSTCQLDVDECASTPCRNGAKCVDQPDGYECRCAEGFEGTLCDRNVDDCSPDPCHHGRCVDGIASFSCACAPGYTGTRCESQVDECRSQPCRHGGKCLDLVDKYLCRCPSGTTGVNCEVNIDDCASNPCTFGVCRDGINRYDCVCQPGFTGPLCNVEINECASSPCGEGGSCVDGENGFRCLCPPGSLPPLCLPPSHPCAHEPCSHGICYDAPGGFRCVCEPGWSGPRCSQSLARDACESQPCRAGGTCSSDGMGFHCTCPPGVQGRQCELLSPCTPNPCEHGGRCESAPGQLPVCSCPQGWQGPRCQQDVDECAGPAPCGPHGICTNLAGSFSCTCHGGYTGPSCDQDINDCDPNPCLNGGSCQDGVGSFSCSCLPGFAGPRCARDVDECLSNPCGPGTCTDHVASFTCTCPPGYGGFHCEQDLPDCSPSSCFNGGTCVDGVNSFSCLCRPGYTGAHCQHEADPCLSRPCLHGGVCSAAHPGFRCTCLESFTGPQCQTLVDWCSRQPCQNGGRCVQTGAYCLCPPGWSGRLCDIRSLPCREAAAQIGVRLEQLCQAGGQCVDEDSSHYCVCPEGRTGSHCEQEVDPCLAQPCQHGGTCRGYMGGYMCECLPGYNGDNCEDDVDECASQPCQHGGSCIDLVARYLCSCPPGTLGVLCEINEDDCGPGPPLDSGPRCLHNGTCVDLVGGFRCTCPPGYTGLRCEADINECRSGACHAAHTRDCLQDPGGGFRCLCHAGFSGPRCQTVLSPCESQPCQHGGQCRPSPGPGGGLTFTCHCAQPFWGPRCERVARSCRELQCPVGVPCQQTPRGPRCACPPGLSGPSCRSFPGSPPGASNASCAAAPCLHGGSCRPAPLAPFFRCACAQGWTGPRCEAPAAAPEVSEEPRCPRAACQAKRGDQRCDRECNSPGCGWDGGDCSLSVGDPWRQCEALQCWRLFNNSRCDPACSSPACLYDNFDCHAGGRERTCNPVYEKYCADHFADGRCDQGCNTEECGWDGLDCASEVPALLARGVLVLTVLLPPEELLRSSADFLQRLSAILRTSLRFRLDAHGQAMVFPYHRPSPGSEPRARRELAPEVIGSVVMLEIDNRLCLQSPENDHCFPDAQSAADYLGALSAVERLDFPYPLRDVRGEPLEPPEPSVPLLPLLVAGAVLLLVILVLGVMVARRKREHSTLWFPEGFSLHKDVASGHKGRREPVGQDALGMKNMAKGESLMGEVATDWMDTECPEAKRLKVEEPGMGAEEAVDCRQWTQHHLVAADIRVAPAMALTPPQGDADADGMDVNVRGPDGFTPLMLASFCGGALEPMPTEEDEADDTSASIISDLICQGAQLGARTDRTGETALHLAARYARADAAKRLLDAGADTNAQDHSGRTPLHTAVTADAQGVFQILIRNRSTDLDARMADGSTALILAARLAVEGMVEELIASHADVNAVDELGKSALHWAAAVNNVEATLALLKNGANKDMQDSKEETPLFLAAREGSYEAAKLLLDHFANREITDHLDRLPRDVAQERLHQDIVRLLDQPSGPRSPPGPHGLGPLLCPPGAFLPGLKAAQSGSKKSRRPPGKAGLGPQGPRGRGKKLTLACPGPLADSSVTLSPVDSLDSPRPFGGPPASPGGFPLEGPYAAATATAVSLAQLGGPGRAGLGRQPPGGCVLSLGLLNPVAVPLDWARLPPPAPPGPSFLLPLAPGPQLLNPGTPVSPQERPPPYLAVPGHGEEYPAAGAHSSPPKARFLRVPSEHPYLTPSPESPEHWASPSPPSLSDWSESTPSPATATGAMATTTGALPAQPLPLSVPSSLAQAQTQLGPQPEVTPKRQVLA

For `COc1ccc([Si](C)(C)[C@@H]2[C@@H](CCn3cc(CCO)nn3)O[C@]3(C(=O)N(Cc4cccc(N5C(=O)c6cccc7cccc5c67)c4)c4ccccc43)[C@H]2C)cc1`, the composite z-score was -0.429 in experiment [1]; -0.179 in [2]; -0.103 in experiment [3]; 0.359 in experiment [4]; 0.275 in [5]; 0.98 in experiment [6]. The composite z-score in experiment [7] was 1.04; in experiment [9] it was 0.525; in [10], -0.189; in [11], 1.55; in experiment [15] it was 1.76; in experiment [17], -0.0956. For the same compound, the values for the composite z-score in [18], in experiment [19] and in [20] were 1.14, 0.903 and -0.125, respectively. In addition, the z-score in experiment [8] is -1.56 (inactive); in experiment [12] it was 1.29 (inactive); in [13] it was 1.56 (inactive); in experiment [14], 20.9 (active); in [16] it was 1.17 (inactive).
On to `CCOc1ccc(N2C(=O)CSC2c2cccc([N+](=O)[O-])c2)cc1` (stereo not given), for which the composite z-score in experiment [1] is -0.368; in experiment [2] it was -0.113; in experiment [3], 0.0525; in experiment [4] it was 0.839; in experiment [5] it was 1.22; in experiment [6], 1.64. Besides, the composite z-score in [7] is 1.29; in experiment [9], 0.569; in [10], -0.199; in experiment [11] it was 0.971; in experiment [15], 1.63; in experiment [17] it was -0.0555. Further, the composite z-score was 0.154 in [18], 0.699 in experiment [19] and -0.0697 in [20]. The z-score in experiment [8] was 0.541 (inactive); in experiment [12], 0.493 (inactive); in experiment [13] it was 0.527 (inactive); in experiment [14], 0.712 (inactive); in experiment [16], 1.01 (inactive).
Regarding `CCCC[C@@H]1C[C@H]1[C@@H](NC(=O)c1cccnc1)c1ccc(Cl)cc1`, the composite z-score in experiment [1] was 1.58; in [2], -1.02; in experiment [3], -0.423; in experiment [4], -1.77; in [5], -1.69; in [6] it was -0.549. The composite z-score in experiment [7] is -0.977; in experiment [9], -0.513; in experiment [10], 0.216; in experiment [11], -2.81; in experiment [15], 0.208; in experiment [17] it was -0.165. Also, the composite z-score in [18] is -2.93; in experiment [19], -2.46; in [20], -0.428. Besides, the z-score was 0.188 (inactive) in experiment [8]; -25 (active) in experiment [12]; -15.4 (active) in experiment [13]; 0.887 (inactive) in [14]; -3.26 (inactive) in experiment [16].
As for `NCCCCCCNC(=O)[C@H]1C[C@H]2C(=O)N[C@@H](Cc3ccccc3)C(=O)N2[C@H]1c1cccc(OCCO)c1`, the composite z-score in [1] came to 0.135; in [2] it was 0.537; in [3] it was 0.0227; in [4] it was 0.534; in [5], 0.427; in experiment [6], 1.7. The composite z-score in experiment [7] was 0.922; in experiment [9], 0.482; in experiment [10] it was -0.0346; in experiment [11], 0.753; in [15], 1.66; in [17] it was 0.255. In addition, the composite z-score in experiment [18] stood at 0.337; in [19], 0.347; in experiment [20] it was 0.0562. The z-score in experiment [8] was 1.7 (inactive); in experiment [12], 0.106 (inactive); in experiment [13], 0.269 (inactive); in experiment [14], -0.689 (inactive); in [16], 0.524 (inactive).
`COc1cc2c(cc1O)C(c1cccs1)N(Cc1ccc([N+](=O)[O-])o1)CC2` (stereo not given): the composite z-score in experiment [1] is -0.116; in experiment [2], 1.85; in [3] it was -0.0265; in experiment [4], 0.724; in [5], 0.881; in experiment [6], 1.54. For the same compound, the composite z-score in experiment [7] is 0.387; in experiment [9], 0.583; in experiment [10] it was -0.0994; in experiment [11], 0.298; in [15], 1.02; in experiment [17], 0.156. The composite z-score was -0.419 in experiment [18], 0.32 in [19] and -0.0859 in [20]. Further, the z-score was -1.63 (inactive) in experiment [8]; -2.77 (inactive) in experiment [12]; -4.47 (inactive) in [13]; -2.27 (inactive) in experiment [14]; -0.73 (inactive) in [16].
